HTT-AS act – Primary qHTS for Identification of Small Molecule Activators of Huntingtin-Antisense Promoter Activity. HEK293 HTT-AS promoter firefly luciferase reporter, 24 h; response scale: percent change from vehicle, -100% = no light. Potency, µM (titrated, usually from 57.5 µM), for inactives: at the highest dose activity change, positive = activation, hits mostly activators. 48,000 compounds, 0.24% hits. AID 1508624, 2021; further: nearly all actives have a fitted effect of over 55% in size
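Firefly luciferase readout (Dual-Glo, 10 min RT) after 24 h, 37 °C compound exposure (final up to 57.5 uM) of HEK293 reporter cells cultured 24 h beforehand; PTC124 at 50 uM final as control inhibitor; activity scaled vehicle 0%, zero RLU -100%.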
HTT prom inh – Primary qHTS for Identification of Small Molecule Inhibitors of Huntingtin Promoter Activity; HEK293 HTT promoter firefly luciferase reporter, 24 h; Potency, µM (top dose mostly 57.5 µM), inactives show at the highest dose activity change, negative = inhibition, most hits filed as inhibitors; 48,000 compounds, 0.93% hits; AID 1508623, 2021; further: nearly all actives have a fitted effect of over 50% in size
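Firefly luciferase signal from promoter-reporter HEK293 cells was scaled between vehicle (0%) and zero RLU (-100%). Compounds were tested at final concentrations of up to 57.5 uM over 24 h at 37 degrees C. PTC124 at 50 uM final served as control inhibitor.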
S16 F2sN tox – Cell viability qHTS assay in S16 Pmp22-F2sN cells. S16 Pmp22-F2sN Schwann cells viability, CellTiter-Glo, 24 h. Potency, µM (highest dose often 57.5 µM), for the others: top-dose activity change, negative = cytotoxicity, usual class: cytotoxic. 43,000 compounds, 0.48% hits. AID 1508642, 2021; further: on the % scale 0 is the no-effect control and ±100 the full control effect; nearly all actives have a fitted effect of over 65% in size
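S16 Schwann cells carrying the Pmp22-F2sN reporter, seeded in 1536-well format, were exposed to library compounds for 24 h at 37C. Viability was read as CellTiter-Glo luminescence after 15 min at room temperature.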
PMP22 txn prim – Cell-based coincidence reporter assay to measure PMP22 gene transcription in S16 Pmp22-F2sN cells - Primary screen. S16 Pmp22-F2sN Schwann cells (luciferase reporters placed in the Pmp22 gene), FLuc/NLuc coincidence luminescence, 24 h. 43,000 compounds, 2% hits. Potency, µM (top dose mostly 57.5 µM), for the others: at the highest dose activity change, negative = inhibition, most hits filed as inhibitors. AID 1508649, 2021; active means clear falling dose curves in both reporters; inconclusive means both reporters move, but less clearly or upward; inactive means either reporter flat; the % is the NLuc reporter signal; further: on the % scale 0 is the no-effect control and ±100 the full control effect
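S16 Schwann cells carrying FLuc/NLuc coincidence reporter in the Pmp22 3' UTR treated with compound 24 h at 37C; FLuc then NLuc luminescence read sequentially by dual-luciferase reagents.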
mTORC1 inh – Acumen qHTS Assay for Inhibitors of the mTORC1 Signaling Pathway in MEF (Tsc2-/-, p53-/-) Cells: Sytravon; Tsc2-/- p53-/- MEF, phospho-rpS6 immunofluorescence/PI, 24 h; Potency, µM (series often up to 38.3 µM), for inactives: at the highest dose activity change, negative = inhibition, actives largely listed as inhibitors; 44,000 compounds, 0.78% hits; AID 493208, 2011;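 further: plate controls were DMSO for no effect and rapamycin for full effect; nearly all actives have a fitted effect of over 50% in size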
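Read-out: phospho-S6 Alexa-488 intensity over PI intensity per well, scored as % active cells using thresholds from rapamycin (7.5 nM) and DMSO controls. Tsc2-/-, p53-/- MEFs exposed to compound for 24 h; PI cell count recorded as viability.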
SKOV3 invasion – Primary qHTS assay for Inhibitors of ovarian cancer metastasis using an organotypic tumor microenvironment (TME) model. SKOV3ip1-GFP adhesion/invasion on 3D omental model, fluorescence. Potency, µM (highest dose often 45.8 µM), for the others: top-dose activity change, negative = inhibition, hits mostly inhibitors. 46,000 compounds, 0.1% hits. AID 1963576, 2024;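 further: plate controls were DMSO wells for no effect and tomatine positive control wells for full effect; nearly all actives have a fitted effect of over 65% in size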
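A 3D layer of primary human omental fibroblasts, mesothelial cells, fibronectin and collagen I, grown 48 hr, received SKOV3ip1-GFP cells in serum-free medium plus compounds at 0.36-46 umol/L. After 2 hr RT and 16 hr 37 C, fixed adherent GFP cells were counted; normalized to DMSO and tomatine.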
* = called active by the depositor; i = inactive; u = inconclusive; x = no result given; [ ] = another dose, or the depositor's remark. Compounds with a hit are over-represented: about 3.6% of the library has one in this group of screens. Unless noted, the call rests on the fitted dose curve; in most records, active means well fitted curve in the direction sought with a large enough effect; inconclusive means small, poorly fitted or top-dose-only effect, or another doubt; inactive means no such curve, though single readings can be large; an effect the other way counts as inactive or inconclusive. Potency means the concentration at half of the fitted maximal effect.

SMILES	HTT-AS act	HTT prom inh	S16 F2sN tox	PMP22 txn prim	mTORC1 inh	SKOV3 invasion
CC(=O)c1c(C)oc2ccc(N(C(=O)c3ccncc3)S(=O)(=O)c3ccc(F)cc3C)cc12	-40.2%	u	-8.6%	u	u	-4.0%
CCOC(=O)Cn1c(=O)c2c(nc(N3CCOCC3)n2Cc2ccccc2)n(C)c1=O	-4.2%	2.6%	6.2%	-82.9%	9.27µM*	i
COC(=O)c1c(NC(=O)c2cc(OC)c(OC)c(OC)c2Br)sc2c1CCC(C)C2 (centres undefined)	15.7%[11.5 µM]	22.3%	-9.0%	-0.1%	-0.5%	6.4%
Cc1ccc(NC(=O)C2CCN(c3nnc(C)c4c(C)n(-c5ccccc5)nc34)CC2)cc1Cl	-4.7%	-9.1%	11.0%	-3.2%	-8.1%	-3.0%
Cc1ccc2nc(N(Cc3cccnc3)C(=O)CCS(=O)(=O)c3ccccc3)sc2c1	15.7%	8.5%	17.8µM*	u	-4.7%	38.9%
Cc1cccc(N2CCN(C(=O)c3cnn(-c4cccc(Cl)c4C)c3C3CCNCC3)CC2)c1C	-18.0%	-13.1%	u	u	16.5µM*	u
Cc1ccc(S(=O)(=O)c2nc(-c3cccs3)oc2SCC(=O)Nc2cc(C)cc(C)c2)cc1	-26.4%	u	0.8%	u	20.7µM*	u
CC1CCN(S(=O)(=O)c2ccc(C(=O)Nc3sc4c(c3C(N)=O)CC(C)(C)NC4(C)C)cc2)CC1	-15.8%	-16.3%	u	u	18.5µM*	u
O=C(Nc1ccccc1C(F)(F)F)c1ccc(F)c(S(=O)(=O)N2CCc3ccccc3C2)c1	-24.3%	u	-20.1%	-4.9%	8.6%	4.5%
Cc1cc(OCC(=O)Nc2cc(-c3nc4ccccc4[nH]3)ccc2C)ccc1Cl	-26.1%	u	-10.5%	-53.1%	14.7µM*	i
COc1ccc(CNS(=O)(=O)c2cc(Br)cc3c2N(C(C)=O)C(C)C3)cc1 (centres undefined)	-20.1%	-19.4%	5.9%	-41.3%	-8.6%	-22.8%
COc1ccc(Cl)cc1C1CC(=O)Nc2cc3c(cc21)OCCO3 (centres undefined)	-45.7%	u	u	2.47µM*	u	-7.6%
COC(=O)Nc1ccc(-c2nc(N3CCOCC3)c3cnn(C4CCN(Cc5cccnc5)CC4)c3n2)cc1	-29.1%	u	x	x	x	u
O=C(Nc1ccc(Cl)c(Cl)c1)N(Cc1c[nH]c2ccccc12)C1CCCCC1	u	47.4%	u	u	-13.8%	i
COc1ccccc1Nc1c2c(nc3ccc(NC(=O)c4ccc(N(C)C)cc4)cc13)CCCC2	-42.4%	u	u	u	5.21µM*	u
Oc1cc(-c2nc(-c3ccccc3)[nH]c2-c2ccncc2)ccc1Cl	-24.7%	u	x	x	x	-11.5%
O=c1ccn([C@@H]2O[C@H](CO)[C@H](O)[C@H]2O)c(=O)[nH]1	4.5%	u	x	x	x	-9.2%
Cc1ccccc1OCc1ccc(-c2nc(C#N)c(NCCCN(C)C)o2)o1	-10.1%	-8.4%	u	u	5.85µM*	-1.3%
COc1ccc(/C=C/C(=O)Nc2ccc3nc(N4CCC(C)CC4)cc(C)c3c2)cc1OC	-28.6%	u	u	u	u	u

Screens deposited in PubChem BioAssay by National Center for Advancing Translational Sciences (NCATS).
